# Experimental data published in PubChem BioAssay.
# Values joined by “and” are separate entries in the source; they are usually repeats but may differ in a detail not shown here. Identical values can stand only once. For some of these results: Potency and affinity values are given separately. Active and inactive are the calls of the source.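 How the source made its calls, unless noted: active means z-score of at least 1.8 in each of two replicates, scored against plate mean and spread of sample wells; inactive means the rest.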 Numbered stars: 1 amine (or outer) side, 2 acyl side, 3 side chain; on linkers, the order of the positions; unused ones are H or OH. Bridge positions count the residues as written; N and C are the ends. Square brackets hold non-standard residues; d marks the D form. Peptide text beside a SMILES is read from it. * marks the point of attachment. ξ: configuration not given here. ΔAla(Z-3-ureido) = NC(=O)N/C=C(\N)C(=O)O; X2 = NC1=NCCC(C(N[*:1])C(=O)[*:2])N1; ξβ3hOrn = NCCCC(N)CC(=O)*; Dap = NC[CH](N)C(=O)O
# Legend:
# [1] = blockers of polyQ-driven CASP3 activation – cell-based (AID 1583); details: polyglutamine-induced caspase-3 activation, cell assay; stronger effect = higher value;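 tested at 10 µM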
# [2] = yeast 75Q aggregation reduction – 75Q-TubU reporter (AID 1593); details: Yeast 75Q polyglutamine aggregation reporter
# [3] = restoration of touch response, mutant HTT neurons – whole organism, C. elegans mechanosensory neurons, N-terminal huntingtin (AID 1599); details: C. elegans polyQ-huntingtin mechanosensory neurons, stronger effect = higher value
# [4] = blockers of cytochrome c efflux from mitochondria – biochemical, purified mitochondria (AID 1603); details: stronger effect = lower value;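 further: mouse liver mitochondria challenged with calcium chloride; signal normalized to the plate average as 100%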
# [5] = polyglutamine aggregate formation blockers (AID 1604); details: polyglutamine-induced protein aggregation inhibition assay; stronger effect = higher value; tested at 2.5 µM
# [6] = glutamate transport activators, MN-1 cells, MN-1 cell line (AID 1612); details: MN-1 motor neuron cells, stronger effect = higher value;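 further: tested at 1 µM final; 0% = mean of DMSO vehicle wells on each plate; positive means more glutamate uptake than control and negative means less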
# [7] = 75Q-TubH aggregate inhibition, S. cerevisiae, yeast (AID 1616); details: S. cerevisiae 75Q-TubH polyglutamine aggregation suppression; stronger effect = higher value
# [8] = GFP-Q80 aggregate reduction, neuronal-like cells, cell-based, NGF-treated PC12, GFPQ80 (AID 1614); details: PC12 NGF-treated GFP-polyQ80 inclusion reduction;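 further: lower means fewer inclusions and 0 means no inclusions at all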
# [9] = P. berghei load reduction in hepatocytes – cell-based, HepG2, luciferase luminescence, HepG2 viability, primary screen (AID 624349; in the data active means parasite load remaining mostly below about 12%, no sharp cut-off; inactive means mostly above about 10%;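 further: 100% = mean of DMSO negative control wells on the same plate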); details: P. berghei liver stage in HepG2, luciferase luminescence, concentration not given here; parasite load remaining: stronger effect = lower value; viability: measured here: HepG2 viability without parasites
# [10] = galactose survival enhancers in mitochondrial complex I cybrids – cell-based, galactose medium, ATP luminescence, primary screen (AID 1645843); details: complex I mutant cybrid cells, 72 h, stronger effect = higher value;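 further: positive z means more ATP and so rescue of galactose-driven cybrid death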
smiles,measurement,setting,value
COC1=C2C[C@@H](C)C[C@H](OC)[C@H](O)[C@@H](C)/C=C(\C)[C@@H](OC(N)=O)[C@H](OC)/C=C\C=C(/C)C(=O)NC(=CC1=O)C2=O,inhibition,[1],-5.02%
same,score,[2],2.11
same,rescue above control,[3],0
same,cytochrome c release ratio,[4],1.13
same,inhibition of aggregation,[5],-23.4%
same,glutamate uptake change,[6],10.3%
same,aggregation suppression score,[7],1.43
NC[C@@H]1O[C@H](O[C@H]2[C@@H](O)[C@H](O[C@@H]3[C@@H](O)[C@H](N)C[C@H](N)[C@H]3O[C@@H]3O[C@H](CO)[C@@H](O)C[C@H]3N)O[C@@H]2CO)[C@H](N)[C@@H](O)[C@@H]1O[C@H]1O[C@H](CO)[C@@H](O)[C@H](O)[C@@H]1O,inhibition,[1],-3.41%
same,score,[2],1.7
same,rescue above control,[3],7.71
same,cytochrome c release ratio,[4],0.95
same,inhibition of aggregation,[5],11.6%
same,glutamate uptake change,[6],1.1%
same,inclusion score,[8],2
same,aggregation suppression score,[7],1.86
NC[C@@H]1O[C@H](OC2[C@@H](O)[C@H](O[C@@H]3[C@H](N)[C@@H](O)C[C@H](N)[C@H]3O[C@H]3O[C@H](CO)[C@@H](O)[C@H](O)[C@H]3N)O[C@@H]2CO)[C@H](N)[C@@H](O)[C@@H]1O (some centres undefined),inhibition,[1],25.1%
same,score,[2],0.88
same,rescue above control,[3],-2.53
same,cytochrome c release ratio,[4],1.33
same,inhibition of aggregation,[5],16.8%
same,glutamate uptake change,[6],21.4%
same,inclusion score,[8],2
same,aggregation suppression score,[7],0.564
COc1ccc2c(c1OC)C(=O)O[C@H]2[C@@H]1c2ccccc2CCN1C,inhibition,[1],69.2%
same,score,[2],1.08
same,rescue above control,[3],-8.02
same,cytochrome c release ratio,[4],0.71
same,inhibition of aggregation,[5],72.2%
same,glutamate uptake change,[6],-0.43%
same,inclusion score,[8],2
same,aggregation suppression score,[7],19
O=C(Cc1cccs1)NC1C(=O)N2C(C(=O)[O-])=C(C[n+]3ccccc3)CSC12 (centres undefined),inhibition,[1],35.1%
same,score,[2],1.38
same,rescue above control,[3],-1.43
same,cytochrome c release ratio,[4],1.22
same,inhibition of aggregation,[5],59%
same,glutamate uptake change,[6],-13.7%
same,inclusion score,[8],2
same,aggregation suppression score,[7],1.45
same,parasite load remaining,[9],179% (inactive)
same,viability,[9],74.4%
NCCCC(N)CC(=O)NCC1NC(=O)C(CO)NC(=O)C(N)CNC(=O)C(C2CCN=C(N)N2)NC(=O)/C(=C/NC(N)=O)NC1=O (stereo not drawn) (H-[Dap]S[Dap](ξβ3hOrn)[ΔAla(Z-3-ureido)][X2]; lactam 1-C; configuration not given here),inhibition,[1],21.4%
same,score,[2],1.54
same,rescue above control,[3],3.33
same,cytochrome c release ratio,[4],2.07
same,inhibition of aggregation,[5],-24.2%
same,glutamate uptake change,[6],13.7%
same,inclusion score,[8],1
same,aggregation suppression score,[7],0.882
CC(=O)C1CCC2C3CC=C4CC(OS(=O)(=O)O)CC[C@]4(C)C3CC[C@]12C (some centres undefined),inhibition,[1],-1.98%
same,score,[2],0.85
same,rescue above control,[3],6.71
same,cytochrome c release ratio,[4],1.34
same,inhibition of aggregation,[5],37.2%
same,glutamate uptake change,[6],48.1%
same,inclusion score,[8],2
same,aggregation suppression score,[7],0.286
Nc1ncnc2c1ncn2C1OC(CO)[C@H](O)C1O (some centres undefined),inhibition,[1],-97.3%
same,score,[2],1.18
same,rescue above control,[3],-9.49
same,cytochrome c release ratio,[4],1.64
same,inhibition of aggregation,[5],80.6%
same,glutamate uptake change,[6],3.91%
same,inclusion score,[8],2
same,aggregation suppression score,[7],1.96
COC(=O)/C(=C1\OC(=O)C(c2ccccc2)C1=O)c1ccccc1 (centres undefined),inhibition,[1],-4.2%
same,score,[2],0.04
same,rescue above control,[3],9.72
same,cytochrome c release ratio,[4],2.13
same,inhibition of aggregation,[5],31.4%
same,glutamate uptake change,[6],6.01%
same,inclusion score,[8],2
same,aggregation suppression score,[7],0.0212
Cc1cc(C)n(CC(C)n2cnc3cccc(C)c3c2=O)n1 (centres undefined),z-score,[10],0.34 (inactive)
Fc1ccc(C(c2ccccc2)(c2ccccc2F)n2ccnc2)cc1 (centres undefined),inhibition,[1],-9.56% and 14%
same,score,[2],1.45 and 0.36
same,rescue above control,[3],12 and 6.65
same,cytochrome c release ratio,[4],3.37 and 1.21
same,glutamate uptake change,[6],5.37% and 7.94%
same,inclusion score,[8],2
same,aggregation suppression score,[7],1.35 and 0.117
CC(O)Cc1cn(CC2CCN(C(=O)C3CCCCCC3)CC2)nn1 (centres undefined),z-score,[10],-0.51 (inactive)
CC1(C)CC(CC(=O)N2CCC(n3cc(C(C)(C)O)nn3)CC2)CC(C)(C)N1,z-score,[10],-0.57 (inactive)
CCc1nc(C)ccc1OCC(=O)N1CCc2[nH]nc(C3CC3)c2C1,z-score,[10],-0.685 (inactive)
CC(C)CCC(C)N[C@H](CO)Cc1ccccc1 (some centres undefined),z-score,[10],-0.5 (inactive)
COc1nccnc1-c1cccc(-n2cccn2)c1,z-score,[10],-0.545 (inactive)
CC(C)C1C(=O)N(C)CCN1C(=O)Nc1nc(-c2ccccc2)ns1 (centres undefined),z-score,[10],-0.345 (inactive)
CCCN1CCC(N2CCC(n3cc(-c4ccccc4)nn3)CC2)CC1,z-score,[10],0.325 (inactive)
CCn1cc(CN(C(=O)c2cnc3ccccn3c2=O)C(C)C)cn1,z-score,[10],0.18 (inactive)
COC(=O)CCC(=O)N1CCc2[nH]nc(-c3ccc4c(c3)OCO4)c2C1,z-score,[10],-0.12 (inactive)
CCCCn1cc(-c2cc(C(=O)N3CCCC3C)c3cccc(C)c3n2)cn1 (centres undefined),z-score,[10],1.28 (inactive)
COc1ccc(OC)c(-c2ccc3nc(C)ccc3c2)c1,z-score,[10],-1.14 (inactive)
Cc1cc(CN(C)Cc2ccc(-c3nc(C)c(C)c(=O)[nH]3)cc2)ccn1,z-score,[10],-0.52 (inactive)
Cc1ccc(C)c(CNC(=O)Nc2nc(C)ns2)c1,z-score,[10],0.47 (inactive)
